Out of some 100,000 compounds screened, about 620 (0.62%) were called active. How the source made its calls: active means z-score of 3 or more in at least 2 runs; inactive means the rest. The entries come from a sample that favours actives as a whole.
assay: TAR RNA-Tat peptide displacers, HIV-1, primary screen, biochemical, FRET, FAM/TAMRA-labeled Tat (AID 1259389); conditions: HIV-1 TAR RNA, Tat peptide displacement FRET; hits give high values

Structure (SMILES)	z-score
CCCN1C(=O)c2cc3sccc3n2CC1(C)C(=O)NC1CCC(C)CC1 (stereo unspecified)	1.88 (inactive)
COc1cccc(-c2nc(-c3cc4cc(C)ccc4[nH]c3=O)no2)c1	0.22 (inactive)
O=C(C1CCN(S(=O)(=O)c2ccc3[nH]c(=O)ccc3c2)CC1)N1CCCC1	0.85 (inactive)
COc1cccc(C2Nc3cccc4cccc(c34)N2)c1OC	3.46 (inactive)
CCCCn1c(C)c(C)c2c1ncn1nc(Cc3ccc(OC)cc3)nc21	0.12 (inactive)
CCOC(=O)c1[nH]c(C)c(C(=O)NC2CCCC(C)C2C)c1C (stereo unspecified)	0.78 (inactive)
C=CCNC(=O)c1sc(=S)n2c1[nH]c(=O)c1ccc(C(=O)OC)cc12	-0.19 (inactive)
C=CCOc1ccc(C2c3c(oc4ccc(F)cc4c3=O)C(=O)N2CCOC)cc1 (stereo unspecified)	2.08 (inactive)
Cc1ccc(S(=O)(=O)Nc2ccc3[nH]c(=O)oc3c2)cc1C	0.9 (inactive)
CCc1c(CN2CCN(Cc3ccccc3)CC2)csc1C	1.69 (inactive)
CCc1ccc(S(=O)(=O)Nc2cccc(-c3ccc(S(C)(=O)=O)nn3)c2)s1	-0.88 (inactive)
CCCCc1nn2c(=O)cc(CSc3n[nH]c(CC(C)C)n3)nc2s1	-1.13 (inactive)
CC1CCN(S(=O)(=O)c2ccc3nc(Nc4cc(F)ccc4F)ccc3c2)CC1	1 (inactive)
COc1ncnc2sc(C(=O)O)c(C)c12	1.15 (inactive)
Cc1cccc(C)c1OCc1cc(=O)n2nc(-c3ccco3)sc2n1	36.5 (active)
O=c1c2ccccc2nc2sc(Nc3ccc4c(c3)OCO4)nn12	18.8 (active)
Cc1ccc2occ(C3Nc4cc(C)c(C)cc4NC4=C3C(=O)CC(C)(C)C4)c(=O)c2c1 (stereo unspecified)	0.26 (inactive)
CN(C)c1ccc(NC(=O)CSc2nc(-c3ccco3)cc(C(F)(F)F)n2)cc1	0.28 (inactive)
COC(=O)c1cc2n(n1)CC(C)(C(=O)NC1CCC(C)CC1)N(CCc1cccs1)C2=O (stereo unspecified)	0.65 (inactive)
Cc1ccc(C2CC(c3cccc(C)c3)n3nc(N)nc3N2)cc1 (stereo unspecified)	0.73 (inactive)
O=C1CSc2ccc(S(=O)(=O)NCc3ccccc3)cc2N1	0.46 (inactive)

Structure (SMILES)	z-score
O=S(=O)(c1ccc(Cl)cc1)c1nnn2c1nc(NC1CCCC1)c1sccc12	7.09 (active)
CC1CCC(NC(=O)C2(C)Cn3c(cc4occc43)C(=O)N2CCN(C)C2CCCCC2)CC1 (stereo unspecified)	0.99 (inactive)
CCn1c(C(C)N2CCCCC2)nc2ccccc21 (stereo unspecified)	1 (inactive)
CC(=O)N1N=C(c2cc(C3CC3)nc3ccccc23)OC1c1ccc(F)cc1 (stereo unspecified)	21.6 (active)
CC1CCCC(NC(=O)C(C)n2ncn3cccc3c2=O)C1C (stereo unspecified)	11 (active)
COC(=O)c1cccc(N2C(=O)C3C4C=CC(CC4)C3C2=O)c1 (stereo unspecified)	-0.18 (inactive)
CN1CCN(c2cc(NCCCC(=O)O)c3c4c(onc24)-c2ccccc2C3=O)CC1	1.94 (inactive)
O=C(Nc1nc2nc(-c3ccccc3)cc(=O)n2[nH]1)C1CCCCC1	0.88 (inactive)
CCC(C)NC(=O)c1ccc(CN2C(=O)C(C)=C(c3ccc(C)cc3)S2(=O)=O)cc1 (stereo unspecified)	1.92 (inactive)
O=C(CSc1nnc(-c2ccco2)c(-c2ccco2)n1)Nc1ccc(Br)cc1	24.6 (active)
COC(=O)c1ccc(N2CSC3=C(C#N)C(c4ccc(Cl)cc4)CC(=O)N3C2)cc1 (stereo unspecified)	-0.23 (inactive)
CCCc1cc(=O)[nH]c(Nc2cccc(Br)c2)n1	0.79 (inactive)
O=c1[nH]c(SCc2ccccc2)nnc1-c1ccccc1	-0.2 (inactive)
O=C1c2ccccc2C(Nc2ccc(F)cc2F)N1c1ccccn1 (stereo unspecified)	2.34 (inactive)
CCC(C)N(CCNC(=O)Nc1cn(C)c(=O)c2ccccc12)Cc1ccco1 (stereo unspecified)	1.06 (inactive)
NC(=O)Cn1c(=O)n(CCCCC(=O)NCc2ccco2)c(=O)c2ccccc21	-0.85 (inactive)
CCOC(=O)c1sc(=S)n2c1[nH]c(=O)c1ccc(C(=O)OC)cc12	3.58 (inactive)
NC(=O)Cn1c(=O)n(Cc2ccc(Cl)cc2)c(=O)c2cccnc21	-0.39 (inactive)
C#CCSc1nc2c(c(=O)[nH]1)C(c1ccc(OCCCC)cc1)CC(=O)N2 (stereo unspecified)	-0.97 (inactive)
O=c1c(NC2CCCC2)c(-c2ccc3c(c2)CCCC3)c1=O	-0.58 (inactive)
O=C(c1cc(-c2ccccc2)n[nH]1)N1CCn2c1nc1ccccc12	0.42 (inactive)

Structure (SMILES)	z-score
O=C(NCc1ccc2c(c1)OCO2)c1sc(=S)n2c1[nH]c(=O)c1ccccc12	8.38 (active)
COc1ccc(-n2c(=O)[nH]c(=O)c3sc(NC(=O)Nc4ccccc4)nc32)cc1	-0.15 (inactive)
Cc1cccc(-n2nc(C)c3c(C)cc(=O)oc32)c1	-1.35 (inactive)
CCC1Sc2ccc(S(=O)(=O)CCC(=O)NCCc3sccc3C)cc2NC1=O (stereo unspecified)	-0.87 (inactive)
Cc1nn(C)c(C)c1CNC(=O)Cn1c(-c2cccs2)cc2cc(Cl)ccc21	0.84 (inactive)
Oc1ccc2ncccc2c1C(Nc1ccccn1)c1cccc(Br)c1 (stereo unspecified)	10.7 (inactive)
COc1cccc(Nc2c(O)c(=O)c2=O)c1	-0.8 (inactive)
COC(=O)c1ccc([C@@H]2Nc3ccc(F)cc3[C@@H]3C=CC[C@@H]32)cc1	1.86 (inactive)
Cc1c(C(=O)N2CCOCC2)oc2c1-c1nn(CC(=O)NC3CCCc4ccccc43)cc1CC2 (stereo unspecified)	3.05 (inactive)
CCCNS(=O)(=O)c1ccc2c(c1)oc(=O)n2CC(=O)OCC	-3.16 (inactive)
CCCSc1ncc(CO)n1Cc1ccccc1	1.26 (inactive)
O=C(CSCc1cnn(-c2ccccc2)c1-n1cccc1)Nc1ccccc1F	1.3 (inactive)
COc1cc(C2CC(=O)N3CN(c4ccccc4)CSC3=C2C#N)ccc1O (stereo unspecified)	31.5 (active)
CC1CCCCC1NC(=O)C1(C)Cn2c(cc3sccc32)C(=O)N1Cc1ccco1 (stereo unspecified)	2.7 (inactive)
Oc1ccc(C2Nc3cccc4cccc(c34)N2)cc1	4.86 (active)
Cc1ccc2cc(-c3noc(CCC(N)=O)n3)c(=O)[nH]c2c1	6.88 (active)
C=CCN(Cc1nc(-c2cccc(C)c2)no1)S(=O)(=O)c1ccccc1	1.74 (inactive)
COc1cc(C2CC(=O)N3CN(c4ccc(Br)cc4)CSC3=C2C#N)ccc1O (stereo unspecified)	24.7 (active)
CCC(C)NC(=O)Cn1c(=O)n(CC2CCC(C(=O)N3CCCC3)CC2)c(=O)c2sccc21 (stereo unspecified)	0.29 (inactive)
